Screening data: PubChem BioAssay, National Center for Advancing Translational Sciences (NCATS)
Sampled rows, rich in hits. Any-hit rate of the full collection: about 4.2%.
ALOX12 inh: Primary qHTS assay for inhibitors of human arachidonate 12S-lipoxygenase (ALOX12): Round 2; Potency, µM (highest dose often 108 µM), inactives show at the highest dose activity change, negative = inhibition, hits mostly inhibitors; Polyunsaturated fatty acid lipoxygenase ALOX12 (Homo sapiens), P18054; actives 1.1% (n = 580,000); purified 12hLO, xylenol orange hydroperoxide absorbance
Target sequence (P18054 whole entry, looked up): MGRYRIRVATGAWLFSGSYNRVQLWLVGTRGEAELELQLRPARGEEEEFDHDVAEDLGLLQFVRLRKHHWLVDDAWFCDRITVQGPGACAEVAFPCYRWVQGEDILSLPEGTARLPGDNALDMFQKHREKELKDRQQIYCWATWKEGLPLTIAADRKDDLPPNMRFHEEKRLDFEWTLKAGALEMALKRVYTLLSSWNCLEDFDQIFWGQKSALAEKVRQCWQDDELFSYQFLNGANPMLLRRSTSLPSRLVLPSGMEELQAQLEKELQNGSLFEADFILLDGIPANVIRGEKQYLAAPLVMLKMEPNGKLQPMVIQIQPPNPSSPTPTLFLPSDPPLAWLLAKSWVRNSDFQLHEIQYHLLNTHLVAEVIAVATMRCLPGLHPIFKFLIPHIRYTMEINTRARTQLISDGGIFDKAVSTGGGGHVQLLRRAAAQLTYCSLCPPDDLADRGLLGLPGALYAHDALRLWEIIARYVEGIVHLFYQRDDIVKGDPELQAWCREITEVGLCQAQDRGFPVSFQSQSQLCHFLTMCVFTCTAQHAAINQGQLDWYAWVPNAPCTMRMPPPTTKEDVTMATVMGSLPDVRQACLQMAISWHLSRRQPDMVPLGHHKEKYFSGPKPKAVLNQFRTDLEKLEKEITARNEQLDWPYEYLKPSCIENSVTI
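Purified human 12hLO at 150 nM in 25 mM Hepes, 0.01% Triton X-100, pH 7.0, preincubated 15 min at room temperature with compound. Reaction started with 40 uM arachidonic acid, 30 min at room temperature. Hydroperoxide measured by Fe-xylenol orange, 573/405 nm absorbance ratio.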
PLK1 PBD block: qHTS for Inhibitors of PLK1-PDB (polo-like kinase 1 - polo-box domain): Primary Screen. actives 2.8% (n = 360,000). Potency, µM, for inactives: max response, negative = inhibition, usual class: inhibitors. Plk1 PBD binding of FITC phosphopeptide, fluorescence polarization; also: series mostly up to about 57 µM; nearly all actives have a fitted effect of over 65% in size
VDR inhibitor: Inhibitors of the vitamin D receptor (VDR): qHTS. AID 504847, 2011. VDR-SRC2-3 peptide fluorescence polarization, 2 h. Potency, µM, inactives show max response, negative = inhibition, usual class: inhibitors. actives 0.93% (n = 400,000)
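Fluorescence polarization assay of small-molecule disruption of VDR binding to coregulator peptide SRC2-3. Compounds and controls pin-transferred, then read after 2 h incubation at ambient room temperature.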
Sfp inh: qHTS Assay for Inhibitors of Bacillus subtilis Sfp phosphopantetheinyl transferase (PPTase); Potency, µM, for the others: largest response in the series, negative = inhibition, actives largely listed as inhibitors; actives 3.5% (n = 310,000); Biochemical Sfp PPTase activity, qHTS; 4'-phosphopantetheinyl transferase ffp (Bacillus subtilis), Q9F4F7;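 also: the enzyme is Sfp with the accession as filed and its product quenches rhodamine fluorescence; 0% = enzyme reaction without inhibitor and -100% = no enzyme wells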
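Fluorescence-quenching assay with 15 nM Sfp, 5 uM rhodamine-CoA and 12.5 uM BHQ-2-labelled ybbR peptide in pH 7.6 Hepes/MgCl2 buffer. Enzyme was pre-incubated with compound for 15 min at room temperature. Rate was taken from the 30-min fluorescence change (525/598 nm).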
The depositor's hits bear a star; ? = inconclusive; / = no result shown; ! = not confirmed by another sample; [ ] = dose if it differs, or a comment. Calls follow the shape of the dose curve; as a rule, active = well fitted curve in the direction sought with a large enough effect; inconclusive = small, poorly fitted or top-dose-only effect, or another doubt; inactive = no such curve, though single readings can be large; an effect the other way counts as inactive or inconclusive. Unless noted, % is scaled to controls: 0 for no effect and ±100 for the full control effect; potency is read from the fitted curve at half-maximal effect.

SMILES	ALOX12 inh	PLK1 PBD block	VDR inhibitor	Sfp inh
CCOC(=O)c1nn(-c2cccc(C)c2)c2nc(-c3ccccc3)c(C#N)c(=O)n12	239.5%	-2.3%	0.8%	9.8%
Cc1ccc(/C=c2\sc3nc(-c4cccs4)nn3c2=O)o1	?	-2.4%	35.5µM*	-4.5%
CC(NC(=O)/C=C/c1ccco1)c1nc2ccccc2n1Cc1cccc(Cl)c1 (configuration not stated)	?	-22.3%	-23.4%	28.2µM*
COc1cc(OC)c(C#N)c(S(=O)(=O)Cc2ccccc2)c1	45.3%	-17.2%	3.9%	10.7%
Cc1nnc(NC(=O)C2CCCO2)s1 (configuration not stated)	-29.8%	?	5.4%	-6.3%
COc1ccc(CN2CCN(Cc3ccc(C)cc3)CC2)c(OC)c1	?	4.2%	-8.1%	-19.1%
CCCCC(=O)N/N=C/c1ccc(Sc2cccc3cccnc23)o1	162.7%	-18.5%	-14.4%	35.5µM*
Cc1ccc(C)c(OCC(=O)N2CCc3ccccc3C2)c1	?	-8.2%	-0.9%	10.9%
COCC(=O)OCC(=O)c1cc(C)n(-c2ccc(Br)cc2)c1C	-2.1%	16.8µM*	-18.9%	3.3%
Cc1ccc(-c2ccc(/C=N\NC(=O)C3C(=O)NCC3c3ccccc3)o2)cc1Cl (configuration not stated)	0.0%	-5.0%	-2.7%	50.1µM*
O=C1NC(=Nc2ccccc2)/C(=C/c2ccco2)S1	?	-9.3%	-10.8%	22.4µM*
OCc1ccc(O)c2ncccc12	?	-2.2%	10.9%	-1.3%
COC(=O)Nc1ccc(S(=O)(=O)N(CCO)CC(F)(F)C(F)F)cc1	0.0%	-12.4%	8.7%	16.5%
COc1ccc(Br)c2oc(S)cc(=O)c12	6.31µM*	?	?	?
Cc1[nH]c2ccccc2c1C(c1ccccn1)c1c(C)[nH]c2ccccc12	?	?	14.2%	39.8µM*
O=C(NCSc1ccnc(SCNC(=O)c2ccccc2)n1)c1ccccc1	-24.6%	-10.1%	-6.5%	-19.2%
Cc1nc2c(C#N)c[nH]n2c(=O)c1CCO	-27.9%	9.47µM*	28.2µM*	-5.2%
O=[N+]([O-])c1ccc(NNC(=S)Nc2ccc(F)cc2)cc1	?	11.9µM*	?	2.51µM*
CCN(CC)C(=O)Cc1cccn1-c1cccc(Cl)c1	-24.8%	/	/	/
O=S(=O)(NCC(O)COCc1ccco1)c1cccs1 (configuration not stated)	-2.7%	-25.0%	-17.9%	44.7µM*
Cc1ccc(Cl)cc1NC(=O)CSc1sc2c(O)cc(=O)[nH]c2c1C#N	-16.8%	?	6.6%	?
CCCCNC(=O)Cc1csc2nc(C)c(-c3cc(C)n(-c4cccc(Cl)c4)n3)c(=O)n12	39.8µM*	/	/	/
Cc1ccc(N(C)S(=O)(=O)c2cccc(C(=O)NCC(c3cccs3)N3CCOCC3)c2)cc1 (configuration not stated)	6.8%	-5.7%	-13.0%	/
COCCn1c(=O)c(-c2cc(F)cc(F)c2)nc2cnc(N3CCN(C)CC3)nc21	?	/	-3.8%	7.0%
CC1CCc2nc(NC(=O)C3CCCO3)sc2C1 (configuration not stated)	?	23.8µM*	5.5%	-29.1%
SMILES	ALOX12 inh	PLK1 PBD block	VDR inhibitor	Sfp inh
CCN(c1ccccc1)S(=O)(=O)c1ccc(Cl)c(NC(=O)CN2CCN(C)CC2)c1	?	-1.4%	-9.2%	/
O=S1(=O)CC(N2CCN(CCO)CC2)CN1Cc1cn(Cc2cccc(C(F)(F)F)c2)nn1 (configuration not stated)	25.1µM*	-6.4%	/	/
Cc1cc(/C=C2\SC(=S)NC2=O)c(C)[nH]1	?	-18.8%	-6.5%	-13.2%
Cc1ccc(-c2cc(C(=O)NC3=NCCS3)c3cc(Br)ccc3n2)o1	/	/	/	-91.9%
COc1ccc(-c2nn(-c3ccccc3)cc2C(=O)OCC(=O)c2ccc(C)c([N+](=O)[O-])c2)cc1	-5.7%	-8.0%	11.2%	17.4%
CC1CCC(C(C)C)C2=C1C(C#N)(C#N)C(C#N)(C#N)C(c1ccccc1)N2 (configuration not stated)	39.8µM*	?	89.1µM*	?
C=CCNc1nc(Cl)nc(Nc2cc(Cl)ccc2OC)n1	0.0%	21.2µM*	?	-1.1%
CCc1ccccc1OCCSc1nnc(-c2cc(OC)c(OC)c(OC)c2)o1	-1.5%	/	21.4%	/
O=c1c(-c2cc3ccccc3o2)[n+]([O-])c2ccccc2n1OCc1ccccn1	-17.4%	?	6.1%	11.7%
CSc1cccc(N2C(=O)C3CCCN3C2=S)c1 (configuration not stated)	0.0%	10.6µM*	-7.2%	5.1%
COc1ccc(NC(=S)N/N=C2\CC(C)(C)Oc3ccc(O)cc32)cc1	31.6µM*	-14.5%	3.8%	-2.8%
CC(C)C(=O)Nc1ccc(NC(=O)c2ccccn2)cn1	0.0%	-5.4%	-2.3%	-24.1%
CCC(C(=O)OCC(=O)NC(=O)NC(C)(C)C)c1ccccc1 (configuration not stated)	-6.9%	26.7µM*	-20.8%	8.0%
O=C(O)CCC(=O)N1C[C@@H]2OCC(=O)N(c3ccccc3)[C@@H]2C1	20.8%[176 µM]	/	/	/
CCCCN(C(=O)CSc1n[nH]c(-c2ccc(C)cc2)n1)c1c(N)n(CCCC)c(=O)[nH]c1=O	-9.8%	3.5%	-4.2%	/
N#C/C(=C/c1ccc(O)c(O)c1)C(=O)NCc1ccc(Cl)cc1	25.1µM*	-11.5%	-8.3%	-10.9%
CC1CC2=C(NC(=S)NC2c2cccc(F)c2)/C(=C/c2cccc(F)c2)C1 (configuration not stated)	28.2µM*	-27.9%	-15.6%	-4.1%
CCOC(=O)NCC(=O)NCc1ccccc1	-18.3%	/	/	/
S=C(NCCCN1CCOCC1)NC1CCCC1	-6.8%	-1.7%	18.9%	-1.9%
NS(=O)(=O)c1cccc(NC(=S)NC(=O)C23CC4CC(CC(C4)C2)C3)c1	31.6µM*	-9.5%	-5.4%	4.2%
c1csc(C2C3=C(Nc4ncnn42)c2ccccc2OC3)c1 (configuration not stated)	-22.0%	-23.9%	6.2%	50.1µM*
O=C(O)c1ccc(-c2ccccc2C(F)(F)F)s1	/	/	126µM*	-2.8%
O=C(O)c1c2c(nc3ccccc13)/C(=C/c1ccc(OC(F)F)cc1)CCC2	?	-10.7%	1.3%	-8.6%
COc1ccc(S(=O)(=O)Cc2ccc(C(=O)NC(C)C)o2)cc1	319.1%	21.2µM*	?	-13.7%
COc1ccc(OC)c(NC(=O)C2CCCN(S(=O)(=O)c3cccc4nsnc34)C2)c1 (configuration not stated)	0.0%[57.4 µM]	3.36µM*!	-20.1%	-7.2%
O=C(Cc1ccsc1)Nc1ccccc1F	-2.4%	26.7µM*	?	15.2%
